Binding signal data for one sequence are collected here from PMC7862700, “An all-to-all approach to the identification of sequence-specific readers for epigenetic DNA modifications on cytosine”.

Holding throughout (assay): DAPPL (digital affinity profiling via proximity ligation, sequencing); 10 mM Tris-HCl pH 7.5, 50 mM NaCl, 1 mM DTT, 4% glycerol, room temperature, 30 min; GST-TFs on glutathione beads, 16-mer random dsDNA library, 0.1% formaldehyde crosslink after washing; high values mean tight binding
Conditions in all cases: protein: recombinant; tags: N-terminal GST; dsDNA, one strand shown

The target of one test is T1, FLI1 (Homo sapiens, UniProt Q01543 1-452).
T1 sequence: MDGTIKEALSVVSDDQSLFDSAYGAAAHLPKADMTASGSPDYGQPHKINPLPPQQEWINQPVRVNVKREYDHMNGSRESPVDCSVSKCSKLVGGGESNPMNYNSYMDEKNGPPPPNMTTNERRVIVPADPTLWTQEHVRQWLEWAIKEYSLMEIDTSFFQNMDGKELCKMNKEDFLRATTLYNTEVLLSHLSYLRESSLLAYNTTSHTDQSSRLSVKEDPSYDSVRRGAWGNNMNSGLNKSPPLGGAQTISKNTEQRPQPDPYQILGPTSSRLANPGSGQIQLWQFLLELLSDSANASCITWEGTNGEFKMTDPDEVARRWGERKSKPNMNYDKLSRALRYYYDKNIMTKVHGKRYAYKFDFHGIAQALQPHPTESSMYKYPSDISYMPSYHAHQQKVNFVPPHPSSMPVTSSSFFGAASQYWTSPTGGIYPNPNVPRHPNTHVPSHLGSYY
In a few lines:
(§1)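 A tag-only sample was pooled with DNA-barcoded human transcription factors that had been expressed in yeast as GST fusions and captured on glutathione beads. The pools were incubated for 30 min at room temperature with 200 nmole of a random double-stranded 16-mer DNA library in Tris/NaCl/DTT/glycerol buffer, then washed, crosslinked with 0.1% formaldehyde, proximity-ligated (BsaI/T4 ligase, 1 h, 37 °C), PCR-amplified and sequenced on an Illumina NextSeq500. Binding signal is each hexamer's read frequency for a factor divided by its frequency for the tag-only sample.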

The next test addresses T2, ELK1 (Homo sapiens, UniProt P19419 1-428).
T2 sequence: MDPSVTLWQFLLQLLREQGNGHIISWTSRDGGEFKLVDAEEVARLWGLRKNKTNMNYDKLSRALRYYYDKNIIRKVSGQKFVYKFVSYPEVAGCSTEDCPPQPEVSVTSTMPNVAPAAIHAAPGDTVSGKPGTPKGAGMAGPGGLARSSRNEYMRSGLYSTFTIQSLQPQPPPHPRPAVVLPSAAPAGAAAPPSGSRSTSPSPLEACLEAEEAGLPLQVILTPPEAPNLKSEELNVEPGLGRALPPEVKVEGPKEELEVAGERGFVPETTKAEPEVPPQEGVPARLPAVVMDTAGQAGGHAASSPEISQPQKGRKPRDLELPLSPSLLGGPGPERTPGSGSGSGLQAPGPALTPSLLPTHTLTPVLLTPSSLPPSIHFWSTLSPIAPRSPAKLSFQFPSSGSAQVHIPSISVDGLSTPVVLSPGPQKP
In a few lines: as §1

For a further test, the target named is T3, GABPA (Homo sapiens, UniProt Q06546 1-454).
T3 sequence: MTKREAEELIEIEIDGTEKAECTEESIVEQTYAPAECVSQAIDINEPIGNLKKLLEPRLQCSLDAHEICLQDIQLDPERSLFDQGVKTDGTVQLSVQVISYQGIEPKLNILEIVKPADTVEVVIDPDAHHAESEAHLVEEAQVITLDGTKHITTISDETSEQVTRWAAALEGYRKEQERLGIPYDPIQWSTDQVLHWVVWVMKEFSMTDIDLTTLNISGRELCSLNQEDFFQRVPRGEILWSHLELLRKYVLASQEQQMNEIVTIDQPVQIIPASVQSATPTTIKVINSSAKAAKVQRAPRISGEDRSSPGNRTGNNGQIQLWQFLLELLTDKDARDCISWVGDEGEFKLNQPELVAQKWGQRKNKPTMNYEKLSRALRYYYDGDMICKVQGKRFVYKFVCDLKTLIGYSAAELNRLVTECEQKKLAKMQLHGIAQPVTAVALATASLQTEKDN
An outline of the steps:
as §1

The target in a further test is T4, ERG (Homo sapiens, UniProt P11308 1-479).
T4 sequence: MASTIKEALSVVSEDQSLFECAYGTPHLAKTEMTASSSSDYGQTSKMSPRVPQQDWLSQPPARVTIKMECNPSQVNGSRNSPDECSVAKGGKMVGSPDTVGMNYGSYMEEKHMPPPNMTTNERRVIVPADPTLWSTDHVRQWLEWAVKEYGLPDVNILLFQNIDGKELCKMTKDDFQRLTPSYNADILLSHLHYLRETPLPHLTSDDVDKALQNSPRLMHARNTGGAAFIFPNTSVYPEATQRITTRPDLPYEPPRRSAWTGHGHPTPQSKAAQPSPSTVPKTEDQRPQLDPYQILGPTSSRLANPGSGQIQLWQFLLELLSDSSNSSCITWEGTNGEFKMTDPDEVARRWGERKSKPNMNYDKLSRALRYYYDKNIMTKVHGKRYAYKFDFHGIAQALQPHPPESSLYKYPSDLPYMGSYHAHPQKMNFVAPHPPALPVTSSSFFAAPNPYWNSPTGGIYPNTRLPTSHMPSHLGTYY
An outline of the steps:
as §1

The target of the next test is ELF1 (Homo sapiens, UniProt P32519 1-619). In a few lines:
as §1

In another test the target is T5, EHF (Homo sapiens, UniProt Q9NZC4 1-300).
T5 sequence: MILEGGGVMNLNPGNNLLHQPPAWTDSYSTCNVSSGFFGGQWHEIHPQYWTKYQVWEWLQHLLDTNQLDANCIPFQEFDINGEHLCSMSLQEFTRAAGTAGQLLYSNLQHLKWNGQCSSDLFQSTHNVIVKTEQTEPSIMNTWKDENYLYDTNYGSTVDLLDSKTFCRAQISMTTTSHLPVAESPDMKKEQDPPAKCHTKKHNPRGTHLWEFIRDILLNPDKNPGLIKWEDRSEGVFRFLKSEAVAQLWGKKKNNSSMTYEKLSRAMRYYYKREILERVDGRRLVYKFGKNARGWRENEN
In a few lines: as §1

The next test has as its target SPI1 (Homo sapiens, UniProt P17947 1-270). An outline of the steps: as §1
The target of the next test is SPIB (Homo sapiens, UniProt Q01892 1-262). An outline of the steps:
as §1

A further test concerns the target T6, ELK3 (Homo sapiens, UniProt P41970 1-407).
T6 sequence: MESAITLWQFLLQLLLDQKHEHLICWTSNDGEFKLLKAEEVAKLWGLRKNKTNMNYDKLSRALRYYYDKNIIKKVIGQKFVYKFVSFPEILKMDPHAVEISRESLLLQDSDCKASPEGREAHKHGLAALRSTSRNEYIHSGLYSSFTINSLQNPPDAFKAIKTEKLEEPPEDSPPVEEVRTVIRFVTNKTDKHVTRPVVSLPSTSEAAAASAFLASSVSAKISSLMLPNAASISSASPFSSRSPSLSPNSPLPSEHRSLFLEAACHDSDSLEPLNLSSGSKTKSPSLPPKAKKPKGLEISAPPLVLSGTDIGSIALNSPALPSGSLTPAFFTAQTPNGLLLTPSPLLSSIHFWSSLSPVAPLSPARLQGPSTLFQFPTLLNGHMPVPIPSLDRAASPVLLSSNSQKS
An outline of the steps: as §1

A further test deals with T7, FEV (Homo sapiens, UniProt Q99581 1-238).
T7 sequence: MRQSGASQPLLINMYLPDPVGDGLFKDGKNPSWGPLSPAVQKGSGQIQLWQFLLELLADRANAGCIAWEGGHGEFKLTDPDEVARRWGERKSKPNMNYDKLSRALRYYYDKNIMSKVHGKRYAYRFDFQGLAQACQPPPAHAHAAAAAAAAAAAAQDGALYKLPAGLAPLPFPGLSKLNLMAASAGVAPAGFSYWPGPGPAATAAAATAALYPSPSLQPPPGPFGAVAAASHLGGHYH
An outline of the steps: as §1

The next test deals with ETV5 (Homo sapiens, UniProt P41161 1-510). In a few lines:
as §1

The target in a further test is T8, SPIC (Homo sapiens, UniProt Q8N5J4 1-248).
T8 sequence: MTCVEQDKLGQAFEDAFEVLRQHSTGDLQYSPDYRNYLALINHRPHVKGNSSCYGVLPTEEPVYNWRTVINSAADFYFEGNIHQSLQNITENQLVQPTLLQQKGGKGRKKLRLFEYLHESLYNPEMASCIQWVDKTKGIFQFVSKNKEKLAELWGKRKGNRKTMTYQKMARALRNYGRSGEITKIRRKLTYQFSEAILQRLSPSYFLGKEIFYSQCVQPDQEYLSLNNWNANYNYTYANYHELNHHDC
An outline of the steps:
as §1

The target of the next test is ELF4 (Homo sapiens, UniProt Q99607 1-663). In a few lines: as §1
A further test concerns the target T9, ELK4 (Homo sapiens, UniProt P28324-2 1-405).
T9 sequence: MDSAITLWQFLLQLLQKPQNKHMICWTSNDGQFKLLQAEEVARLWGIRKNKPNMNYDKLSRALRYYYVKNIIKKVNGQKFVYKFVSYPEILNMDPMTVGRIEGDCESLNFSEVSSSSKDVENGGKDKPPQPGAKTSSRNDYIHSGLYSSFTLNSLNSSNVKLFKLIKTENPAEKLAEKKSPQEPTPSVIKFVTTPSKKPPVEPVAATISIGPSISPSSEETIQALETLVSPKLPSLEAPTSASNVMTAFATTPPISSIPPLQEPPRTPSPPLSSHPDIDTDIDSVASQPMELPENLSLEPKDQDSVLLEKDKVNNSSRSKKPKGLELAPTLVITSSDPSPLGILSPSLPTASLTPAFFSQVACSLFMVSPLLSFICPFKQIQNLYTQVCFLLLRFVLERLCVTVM
An outline of the steps:
as §1

A further test concerns the target T10, ETV2 (Homo sapiens, UniProt O00321 1-342).
T10 sequence: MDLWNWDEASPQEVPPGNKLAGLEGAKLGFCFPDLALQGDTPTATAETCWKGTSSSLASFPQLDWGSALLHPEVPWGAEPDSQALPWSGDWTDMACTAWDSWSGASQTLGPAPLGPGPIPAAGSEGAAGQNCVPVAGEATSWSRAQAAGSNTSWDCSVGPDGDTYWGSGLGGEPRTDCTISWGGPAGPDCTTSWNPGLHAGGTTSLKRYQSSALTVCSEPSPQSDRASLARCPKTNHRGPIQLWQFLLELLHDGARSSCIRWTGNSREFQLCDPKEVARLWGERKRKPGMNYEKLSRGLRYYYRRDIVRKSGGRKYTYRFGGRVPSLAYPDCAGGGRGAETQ
An outline of the steps: as §1

Another test addresses T11, ELF3 (Homo sapiens, UniProt P78545 1-371).
T11 sequence: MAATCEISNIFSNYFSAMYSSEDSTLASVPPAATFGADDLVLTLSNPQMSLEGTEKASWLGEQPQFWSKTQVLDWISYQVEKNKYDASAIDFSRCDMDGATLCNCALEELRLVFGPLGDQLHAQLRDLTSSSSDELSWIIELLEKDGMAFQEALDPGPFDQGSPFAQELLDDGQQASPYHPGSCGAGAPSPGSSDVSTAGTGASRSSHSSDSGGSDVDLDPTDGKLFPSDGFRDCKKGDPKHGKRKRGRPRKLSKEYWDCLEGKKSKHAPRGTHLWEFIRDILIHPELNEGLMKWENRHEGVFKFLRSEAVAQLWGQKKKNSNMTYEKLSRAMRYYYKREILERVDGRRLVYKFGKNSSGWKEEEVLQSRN
An outline of the steps:
as §1

In the next test the target is ETV1 (Homo sapiens, UniProt P50549 1-477). An outline of the steps: as §1
Chain of ETV1 (P50549 whole entry): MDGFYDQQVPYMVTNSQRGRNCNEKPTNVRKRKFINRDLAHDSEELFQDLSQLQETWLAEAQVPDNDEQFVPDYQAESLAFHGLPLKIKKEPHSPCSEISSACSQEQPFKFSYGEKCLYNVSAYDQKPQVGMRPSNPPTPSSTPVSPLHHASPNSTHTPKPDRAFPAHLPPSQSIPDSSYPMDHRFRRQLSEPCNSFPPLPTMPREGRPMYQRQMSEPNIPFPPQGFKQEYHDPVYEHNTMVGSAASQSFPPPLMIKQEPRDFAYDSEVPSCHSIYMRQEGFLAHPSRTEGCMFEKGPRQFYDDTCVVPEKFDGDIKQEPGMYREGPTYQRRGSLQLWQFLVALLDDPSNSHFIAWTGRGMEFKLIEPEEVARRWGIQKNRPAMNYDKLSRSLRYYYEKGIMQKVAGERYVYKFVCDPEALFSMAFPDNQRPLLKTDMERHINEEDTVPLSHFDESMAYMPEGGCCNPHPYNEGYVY

Chain of ETV5 (P41161 whole entry): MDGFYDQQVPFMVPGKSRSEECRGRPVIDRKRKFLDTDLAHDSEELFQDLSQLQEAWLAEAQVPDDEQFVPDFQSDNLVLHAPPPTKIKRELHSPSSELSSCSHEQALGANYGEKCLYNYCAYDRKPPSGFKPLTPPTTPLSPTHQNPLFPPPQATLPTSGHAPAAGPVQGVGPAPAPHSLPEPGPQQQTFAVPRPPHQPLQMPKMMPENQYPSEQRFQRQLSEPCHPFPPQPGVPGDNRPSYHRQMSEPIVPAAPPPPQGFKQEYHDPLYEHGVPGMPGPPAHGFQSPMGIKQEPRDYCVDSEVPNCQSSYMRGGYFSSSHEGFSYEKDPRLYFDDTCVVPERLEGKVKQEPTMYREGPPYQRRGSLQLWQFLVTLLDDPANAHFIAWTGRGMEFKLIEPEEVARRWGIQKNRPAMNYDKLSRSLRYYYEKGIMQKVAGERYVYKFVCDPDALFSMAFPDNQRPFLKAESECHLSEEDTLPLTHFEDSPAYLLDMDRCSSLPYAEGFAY
Chain of ELF4 (Q99607 whole entry): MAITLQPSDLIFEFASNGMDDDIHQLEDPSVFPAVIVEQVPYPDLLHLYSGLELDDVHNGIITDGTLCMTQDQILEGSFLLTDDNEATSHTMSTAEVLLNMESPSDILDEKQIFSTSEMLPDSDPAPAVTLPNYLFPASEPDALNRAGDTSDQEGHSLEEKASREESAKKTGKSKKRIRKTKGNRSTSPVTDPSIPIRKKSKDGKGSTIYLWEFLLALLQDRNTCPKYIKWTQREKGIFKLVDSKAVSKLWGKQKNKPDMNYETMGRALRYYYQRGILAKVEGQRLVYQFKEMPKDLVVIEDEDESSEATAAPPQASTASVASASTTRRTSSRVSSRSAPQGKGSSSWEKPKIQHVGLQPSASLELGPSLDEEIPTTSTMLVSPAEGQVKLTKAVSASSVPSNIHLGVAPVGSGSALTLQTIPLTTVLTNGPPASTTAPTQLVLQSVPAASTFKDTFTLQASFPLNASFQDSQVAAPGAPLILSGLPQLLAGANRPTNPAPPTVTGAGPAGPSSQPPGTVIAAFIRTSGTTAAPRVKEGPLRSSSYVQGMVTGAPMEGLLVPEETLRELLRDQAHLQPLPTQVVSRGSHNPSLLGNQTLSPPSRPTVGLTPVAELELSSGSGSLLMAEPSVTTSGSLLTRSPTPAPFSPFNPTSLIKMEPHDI
Chain of SPIB (Q01892 whole entry): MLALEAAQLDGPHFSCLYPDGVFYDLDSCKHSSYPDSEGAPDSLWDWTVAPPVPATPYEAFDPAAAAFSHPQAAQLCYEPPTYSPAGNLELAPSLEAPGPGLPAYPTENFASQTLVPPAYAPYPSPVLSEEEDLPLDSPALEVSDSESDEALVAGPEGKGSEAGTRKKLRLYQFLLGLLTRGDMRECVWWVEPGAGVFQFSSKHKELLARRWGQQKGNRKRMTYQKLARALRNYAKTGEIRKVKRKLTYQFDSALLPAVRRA
Chain of ELF1 (P32519 whole entry): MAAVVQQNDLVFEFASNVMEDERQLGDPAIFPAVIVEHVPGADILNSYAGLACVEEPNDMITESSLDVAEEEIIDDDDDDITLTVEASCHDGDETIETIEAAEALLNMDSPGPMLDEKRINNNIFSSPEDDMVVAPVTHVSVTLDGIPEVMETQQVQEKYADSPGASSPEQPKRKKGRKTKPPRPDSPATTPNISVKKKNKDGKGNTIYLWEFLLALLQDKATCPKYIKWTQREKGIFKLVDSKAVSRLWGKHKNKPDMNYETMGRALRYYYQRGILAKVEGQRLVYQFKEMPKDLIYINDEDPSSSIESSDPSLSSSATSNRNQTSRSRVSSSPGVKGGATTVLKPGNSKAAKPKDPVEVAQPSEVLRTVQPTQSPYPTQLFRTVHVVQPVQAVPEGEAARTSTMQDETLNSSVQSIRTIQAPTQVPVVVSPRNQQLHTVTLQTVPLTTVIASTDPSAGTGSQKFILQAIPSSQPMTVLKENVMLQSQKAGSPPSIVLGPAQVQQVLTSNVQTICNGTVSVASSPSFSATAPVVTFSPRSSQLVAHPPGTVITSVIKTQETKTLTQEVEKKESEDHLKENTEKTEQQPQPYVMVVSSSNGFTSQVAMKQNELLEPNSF

Turning to GGCCTC, the binding signal was 1.25 fold enrichment (6-mer frequency, TF over GST control) in the test with FLI1; 1.2 fold enrichment (6-mer frequency, TF over GST control) with ELK1; 1.26 fold enrichment (6-mer frequency, TF over GST control) with GABPA; 1.19 fold enrichment (6-mer frequency, TF over GST control) with ERG; 1.17 fold enrichment (6-mer frequency, TF over GST control) with ELF1; 1.21 fold enrichment (6-mer frequency, TF over GST control) with EHF. The binding signal with SPI1 is 1.11 fold enrichment (6-mer frequency, TF over GST control); in the test with SPIB, 1.18 fold enrichment (6-mer frequency, TF over GST control); with ELK3 it was 1.1 fold enrichment (6-mer frequency, TF over GST control); with FEV, 1.07 fold enrichment (6-mer frequency, TF over GST control); with ETV5, 1.15 fold enrichment (6-mer frequency, TF over GST control); in the test with SPIC, 1.01 fold enrichment (6-mer frequency, TF over GST control). The binding signal was 1.12 fold enrichment (6-mer frequency, TF over GST control) with ELF4; 1.17 fold enrichment (6-mer frequency, TF over GST control) with ELK4; 1.17 fold enrichment (6-mer frequency, TF over GST control) with ETV2; 1.05 fold enrichment (6-mer frequency, TF over GST control) with ELF3; 1.07 fold enrichment (6-mer frequency, TF over GST control) with ETV1.
